Data as given in the supplement of paper PMC11732987, “Enantioselective OTUD7B fragment discovery through chemoproteomics screening and high-throughput optimisation” (Communications Chemistry, 2025).
A number with no mark means an inactive call.

How the values were obtained:
Assay in all cases: log2 ratio of Biotin-Ahx-Ub-VS probe labelling (fragment/DMSO); higher = less target engagement (more negative = stronger competition), active = hit call of the paper (q ≤ 0.05, log2 ratio ≤ -1)
Conditions in all cases: compound concentration: 200 uM; treatment time: 3 h
[1] = target: UniProt O00507
Summary of the method: (§1)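 Labelling with Biotin-Ahx-Ub-VS (0.5 µM final, 1 h) followed a 3 h triplicate treatment of HEK293T lysate (495 µg per sample, Tris/CHAPS/IGEPAL buffer with protease inhibitors) with fragment at 200 µM or vehicle. Labelled DUBs were NeutrAvidin-enriched, digested with LysC and trypsin, and run by diaPASEF LC-MS/MS. The values, average log2 fragment/vehicle ratios by unpaired t-test, come from global-median-normalised Spectronaut label-free quantities. Proteins with ≥2 unique peptides were used.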

[2] = target: UniProt P51784
Summary of the method: as §1

[3] = target: T1, UniProt Q5T2D3
T1 sequence (whole entry): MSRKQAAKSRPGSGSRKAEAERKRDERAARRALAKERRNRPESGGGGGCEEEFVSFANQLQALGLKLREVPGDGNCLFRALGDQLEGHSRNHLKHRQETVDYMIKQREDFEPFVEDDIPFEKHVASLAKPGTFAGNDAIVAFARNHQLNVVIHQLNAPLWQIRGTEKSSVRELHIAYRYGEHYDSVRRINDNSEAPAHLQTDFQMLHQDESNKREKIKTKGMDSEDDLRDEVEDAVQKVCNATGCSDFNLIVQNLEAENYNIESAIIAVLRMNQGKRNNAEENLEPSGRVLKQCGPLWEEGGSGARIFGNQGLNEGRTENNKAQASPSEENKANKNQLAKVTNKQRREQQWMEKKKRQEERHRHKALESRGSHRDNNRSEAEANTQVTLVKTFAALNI
Summary of the method: as §1

[4] = target: T2, UniProt Q8TE49
T2 sequence (whole entry): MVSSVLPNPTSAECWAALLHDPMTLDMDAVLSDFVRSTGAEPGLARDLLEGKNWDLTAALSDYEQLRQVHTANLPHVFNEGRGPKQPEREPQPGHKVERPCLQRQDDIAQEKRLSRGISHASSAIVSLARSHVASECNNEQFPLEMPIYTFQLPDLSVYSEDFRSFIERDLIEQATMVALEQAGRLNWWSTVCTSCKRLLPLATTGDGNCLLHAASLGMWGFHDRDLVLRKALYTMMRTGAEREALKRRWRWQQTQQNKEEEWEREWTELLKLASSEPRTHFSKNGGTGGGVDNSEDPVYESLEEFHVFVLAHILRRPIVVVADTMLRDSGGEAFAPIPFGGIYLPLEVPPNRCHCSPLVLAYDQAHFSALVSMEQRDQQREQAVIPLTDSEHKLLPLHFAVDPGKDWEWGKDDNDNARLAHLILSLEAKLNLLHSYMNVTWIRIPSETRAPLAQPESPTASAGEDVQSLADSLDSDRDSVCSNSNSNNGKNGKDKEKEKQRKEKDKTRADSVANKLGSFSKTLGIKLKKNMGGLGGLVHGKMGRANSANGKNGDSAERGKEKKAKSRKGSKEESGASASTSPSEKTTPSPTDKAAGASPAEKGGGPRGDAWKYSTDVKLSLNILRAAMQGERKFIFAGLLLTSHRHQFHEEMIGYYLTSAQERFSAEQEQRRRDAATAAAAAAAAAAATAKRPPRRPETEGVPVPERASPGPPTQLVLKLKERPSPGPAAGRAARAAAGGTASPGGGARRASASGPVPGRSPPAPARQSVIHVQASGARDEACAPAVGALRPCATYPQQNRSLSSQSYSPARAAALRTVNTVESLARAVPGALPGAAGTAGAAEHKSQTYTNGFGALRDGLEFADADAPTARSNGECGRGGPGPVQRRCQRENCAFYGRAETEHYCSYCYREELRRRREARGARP
Summary of the method: as §1

[5] = target: T3, UniProt Q9P2H5
T3 sequence (whole entry): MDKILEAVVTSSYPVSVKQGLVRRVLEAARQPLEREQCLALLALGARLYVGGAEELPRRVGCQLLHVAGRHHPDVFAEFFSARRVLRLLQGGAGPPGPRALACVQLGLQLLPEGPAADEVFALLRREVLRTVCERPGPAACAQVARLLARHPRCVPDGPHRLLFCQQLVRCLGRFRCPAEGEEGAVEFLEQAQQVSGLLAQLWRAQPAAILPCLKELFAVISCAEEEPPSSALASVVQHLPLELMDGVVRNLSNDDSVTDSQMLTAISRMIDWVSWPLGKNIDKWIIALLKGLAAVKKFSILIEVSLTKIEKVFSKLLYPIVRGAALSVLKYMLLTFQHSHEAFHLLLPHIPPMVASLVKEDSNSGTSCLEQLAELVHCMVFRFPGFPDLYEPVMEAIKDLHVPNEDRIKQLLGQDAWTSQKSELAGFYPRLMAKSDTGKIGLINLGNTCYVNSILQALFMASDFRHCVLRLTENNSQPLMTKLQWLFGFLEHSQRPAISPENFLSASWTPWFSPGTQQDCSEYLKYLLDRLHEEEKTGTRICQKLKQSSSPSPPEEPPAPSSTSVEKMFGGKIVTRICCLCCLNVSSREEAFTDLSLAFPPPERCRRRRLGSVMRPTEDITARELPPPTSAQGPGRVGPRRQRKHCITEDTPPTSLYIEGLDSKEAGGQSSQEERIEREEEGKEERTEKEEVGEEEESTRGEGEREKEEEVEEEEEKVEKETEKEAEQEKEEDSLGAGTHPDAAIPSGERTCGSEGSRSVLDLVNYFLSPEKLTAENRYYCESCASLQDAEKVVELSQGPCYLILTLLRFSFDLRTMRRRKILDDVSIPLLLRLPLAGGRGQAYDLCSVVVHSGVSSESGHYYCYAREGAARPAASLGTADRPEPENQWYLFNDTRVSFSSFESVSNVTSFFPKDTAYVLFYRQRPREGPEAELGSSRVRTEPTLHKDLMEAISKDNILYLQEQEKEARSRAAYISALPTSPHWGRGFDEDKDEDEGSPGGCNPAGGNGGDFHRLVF
Summary of the method: as §1

[6] = target: T4, UniProt Q9UGI0
T4 sequence (whole entry): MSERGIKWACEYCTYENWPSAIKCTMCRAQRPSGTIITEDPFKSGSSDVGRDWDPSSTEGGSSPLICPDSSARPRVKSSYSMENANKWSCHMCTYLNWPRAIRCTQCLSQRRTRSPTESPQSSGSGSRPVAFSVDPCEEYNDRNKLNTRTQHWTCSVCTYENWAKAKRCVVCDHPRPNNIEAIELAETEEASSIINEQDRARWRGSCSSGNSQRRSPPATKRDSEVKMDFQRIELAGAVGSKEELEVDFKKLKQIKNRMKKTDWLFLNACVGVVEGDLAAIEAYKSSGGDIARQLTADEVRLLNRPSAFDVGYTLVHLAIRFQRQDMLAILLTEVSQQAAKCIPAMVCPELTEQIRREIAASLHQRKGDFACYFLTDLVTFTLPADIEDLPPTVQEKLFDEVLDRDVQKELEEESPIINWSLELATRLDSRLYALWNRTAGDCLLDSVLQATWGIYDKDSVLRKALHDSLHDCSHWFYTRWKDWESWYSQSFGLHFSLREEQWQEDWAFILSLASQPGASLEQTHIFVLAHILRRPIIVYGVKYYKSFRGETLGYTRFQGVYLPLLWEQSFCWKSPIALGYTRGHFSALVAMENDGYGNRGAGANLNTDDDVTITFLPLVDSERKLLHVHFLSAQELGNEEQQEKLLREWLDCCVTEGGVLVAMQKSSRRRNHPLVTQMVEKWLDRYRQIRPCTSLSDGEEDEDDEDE
Summary of the method: as §1

[7] = target: T5, YOD1 (UniProt Q5VVQ6)
T5 sequence (whole entry): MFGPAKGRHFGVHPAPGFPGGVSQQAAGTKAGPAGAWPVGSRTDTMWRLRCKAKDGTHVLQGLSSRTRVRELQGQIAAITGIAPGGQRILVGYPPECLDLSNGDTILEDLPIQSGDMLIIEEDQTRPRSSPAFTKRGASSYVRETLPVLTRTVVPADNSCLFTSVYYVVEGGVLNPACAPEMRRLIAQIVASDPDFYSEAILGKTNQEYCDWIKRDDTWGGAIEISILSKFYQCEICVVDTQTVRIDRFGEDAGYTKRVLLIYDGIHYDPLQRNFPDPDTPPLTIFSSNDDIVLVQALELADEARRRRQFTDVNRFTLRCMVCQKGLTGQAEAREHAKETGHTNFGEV
Summary of the method: as §1

Chain of UniProt P51784 (P51784 whole entry): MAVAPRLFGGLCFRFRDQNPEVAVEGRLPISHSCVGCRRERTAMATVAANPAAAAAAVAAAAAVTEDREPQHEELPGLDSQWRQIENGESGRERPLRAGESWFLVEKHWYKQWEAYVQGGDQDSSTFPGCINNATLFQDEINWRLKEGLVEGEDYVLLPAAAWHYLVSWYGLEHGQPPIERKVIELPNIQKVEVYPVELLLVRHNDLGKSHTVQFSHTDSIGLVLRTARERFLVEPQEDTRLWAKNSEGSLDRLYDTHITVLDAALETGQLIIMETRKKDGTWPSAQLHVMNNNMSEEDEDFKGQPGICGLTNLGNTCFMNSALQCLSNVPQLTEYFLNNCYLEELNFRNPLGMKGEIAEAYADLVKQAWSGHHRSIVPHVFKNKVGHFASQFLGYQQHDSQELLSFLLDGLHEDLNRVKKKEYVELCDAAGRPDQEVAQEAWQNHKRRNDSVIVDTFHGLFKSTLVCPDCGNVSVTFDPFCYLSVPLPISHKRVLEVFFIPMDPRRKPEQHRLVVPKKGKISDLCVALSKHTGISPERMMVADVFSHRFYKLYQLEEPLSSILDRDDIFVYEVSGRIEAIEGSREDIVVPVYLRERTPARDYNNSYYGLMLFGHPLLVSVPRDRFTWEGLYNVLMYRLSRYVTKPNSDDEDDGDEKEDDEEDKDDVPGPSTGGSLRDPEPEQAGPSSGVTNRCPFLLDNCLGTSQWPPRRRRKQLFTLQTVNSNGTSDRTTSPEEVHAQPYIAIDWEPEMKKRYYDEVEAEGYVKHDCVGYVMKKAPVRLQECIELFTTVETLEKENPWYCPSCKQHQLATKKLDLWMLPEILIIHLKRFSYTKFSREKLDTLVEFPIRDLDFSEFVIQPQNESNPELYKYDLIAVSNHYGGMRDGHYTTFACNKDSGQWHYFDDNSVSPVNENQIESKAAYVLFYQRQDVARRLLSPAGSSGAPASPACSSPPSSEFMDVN
Chain of UniProt O00507 (O00507 whole entry, the tested form may be a part): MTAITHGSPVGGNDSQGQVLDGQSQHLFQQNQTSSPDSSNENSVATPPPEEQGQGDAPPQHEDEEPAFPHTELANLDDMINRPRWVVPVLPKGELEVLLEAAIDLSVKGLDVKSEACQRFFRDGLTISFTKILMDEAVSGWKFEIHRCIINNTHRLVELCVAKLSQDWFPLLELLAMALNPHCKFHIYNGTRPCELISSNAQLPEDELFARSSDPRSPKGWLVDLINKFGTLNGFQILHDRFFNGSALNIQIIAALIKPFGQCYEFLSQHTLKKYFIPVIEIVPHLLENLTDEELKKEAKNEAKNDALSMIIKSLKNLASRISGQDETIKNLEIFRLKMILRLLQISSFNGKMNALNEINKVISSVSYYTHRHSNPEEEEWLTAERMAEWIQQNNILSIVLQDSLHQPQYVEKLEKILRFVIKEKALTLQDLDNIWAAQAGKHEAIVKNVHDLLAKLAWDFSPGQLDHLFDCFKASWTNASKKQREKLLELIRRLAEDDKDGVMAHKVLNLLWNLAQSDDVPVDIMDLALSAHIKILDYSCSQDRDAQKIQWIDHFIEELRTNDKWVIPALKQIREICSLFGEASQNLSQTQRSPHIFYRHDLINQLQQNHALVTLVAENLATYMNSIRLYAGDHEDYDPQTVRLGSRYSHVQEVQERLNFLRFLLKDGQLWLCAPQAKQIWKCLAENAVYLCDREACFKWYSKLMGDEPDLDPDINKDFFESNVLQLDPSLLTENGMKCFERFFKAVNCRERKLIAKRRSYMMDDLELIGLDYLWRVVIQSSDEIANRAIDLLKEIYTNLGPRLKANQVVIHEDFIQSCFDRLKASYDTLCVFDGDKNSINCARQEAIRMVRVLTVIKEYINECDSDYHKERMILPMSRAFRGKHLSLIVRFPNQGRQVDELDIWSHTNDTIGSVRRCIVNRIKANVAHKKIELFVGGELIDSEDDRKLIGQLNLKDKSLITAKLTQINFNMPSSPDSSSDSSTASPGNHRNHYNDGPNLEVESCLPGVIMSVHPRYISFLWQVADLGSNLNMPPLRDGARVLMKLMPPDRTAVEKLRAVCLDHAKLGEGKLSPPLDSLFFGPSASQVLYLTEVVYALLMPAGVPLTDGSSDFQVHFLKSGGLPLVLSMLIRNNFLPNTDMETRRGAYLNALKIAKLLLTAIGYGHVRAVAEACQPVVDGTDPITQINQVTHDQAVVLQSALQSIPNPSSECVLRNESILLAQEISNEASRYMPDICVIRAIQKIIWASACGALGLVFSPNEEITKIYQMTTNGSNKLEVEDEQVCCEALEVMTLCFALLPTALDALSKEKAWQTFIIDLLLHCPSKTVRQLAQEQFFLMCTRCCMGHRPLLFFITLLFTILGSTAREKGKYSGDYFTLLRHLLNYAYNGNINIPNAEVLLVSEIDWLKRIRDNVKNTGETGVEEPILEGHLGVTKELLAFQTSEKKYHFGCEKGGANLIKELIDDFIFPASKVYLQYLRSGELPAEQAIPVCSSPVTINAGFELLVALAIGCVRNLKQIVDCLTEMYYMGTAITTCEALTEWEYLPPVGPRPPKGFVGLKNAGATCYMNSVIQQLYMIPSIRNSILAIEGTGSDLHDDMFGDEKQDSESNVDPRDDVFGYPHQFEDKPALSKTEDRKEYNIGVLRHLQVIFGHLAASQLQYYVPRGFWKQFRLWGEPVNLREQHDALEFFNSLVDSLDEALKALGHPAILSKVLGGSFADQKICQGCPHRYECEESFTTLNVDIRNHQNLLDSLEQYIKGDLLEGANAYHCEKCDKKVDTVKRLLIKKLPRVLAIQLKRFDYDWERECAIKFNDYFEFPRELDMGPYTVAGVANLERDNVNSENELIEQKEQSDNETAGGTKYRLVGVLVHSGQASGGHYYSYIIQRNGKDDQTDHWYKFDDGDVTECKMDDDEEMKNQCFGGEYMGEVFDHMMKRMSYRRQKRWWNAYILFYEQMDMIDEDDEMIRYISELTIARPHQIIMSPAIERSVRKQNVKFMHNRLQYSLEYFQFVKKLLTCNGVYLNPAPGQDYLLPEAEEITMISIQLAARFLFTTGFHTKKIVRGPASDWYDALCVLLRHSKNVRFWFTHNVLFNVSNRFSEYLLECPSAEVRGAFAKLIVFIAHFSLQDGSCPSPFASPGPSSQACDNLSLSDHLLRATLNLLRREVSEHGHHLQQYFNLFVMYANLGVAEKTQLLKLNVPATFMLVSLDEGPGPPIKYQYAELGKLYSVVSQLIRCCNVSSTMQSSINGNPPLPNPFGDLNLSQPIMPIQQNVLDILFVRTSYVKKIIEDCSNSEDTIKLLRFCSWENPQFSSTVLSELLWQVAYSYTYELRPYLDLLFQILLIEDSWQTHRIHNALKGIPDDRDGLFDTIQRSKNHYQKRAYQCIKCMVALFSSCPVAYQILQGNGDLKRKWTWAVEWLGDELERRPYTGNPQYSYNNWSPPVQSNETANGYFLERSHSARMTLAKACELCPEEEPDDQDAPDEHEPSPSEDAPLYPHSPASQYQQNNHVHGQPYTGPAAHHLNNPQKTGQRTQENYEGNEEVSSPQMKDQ

Row | Compound | log2 ratio of Biotin-Ahx-Ub-VS probe labelling [1] | log2 ratio of Biotin-Ahx-Ub-VS probe labelling [2] | log2 ratio of Biotin-Ahx-Ub-VS probe labelling [3] | log2 ratio of Biotin-Ahx-Ub-VS probe labelling [4] | log2 ratio of Biotin-Ahx-Ub-VS probe labelling [5] | log2 ratio of Biotin-Ahx-Ub-VS probe labelling [6] | log2 ratio of Biotin-Ahx-Ub-VS probe labelling [7]
1 | Cc1cccc(N2CCC(NC(=O)CCl)C2=O)c1 (stereo not drawn) | 0.294 | -0.28 | -0.334 | -0.961 | -0.395 | -0.883 | -0.459
2 | Cl.O=C(CCl)N1CCn2ncc(O)c2C1 | -0.112 | -0.0869 | -0.448 | -2.17 (active) | -0.541 | -1.92 (active) | -0.272
3 | O=C(CCl)Nc1cc2c(cc1Cl)OCCO2 | 0.223 | 0.121 | -0.437 | -0.908 | -0.253 | -0.402 | 0.302
4 | O=C(CCl)N1c2ccccc2NC(=O)C12CCCC2 | -0.37 | 0.258 | -0.0754 | -0.35 | 0.0618 | -0.0496 | -0.0709
5 | O=C(CCl)Nc1cccc2ncccc12 | 0.145 | 0.265 | -0.164 | -0.784 | -0.437 | -1.64 (active) | 0.469
6 | O=C(CCl)N1CCC(S(=O)(=O)c2ccc(F)cc2)CC1 | 0.0377 | -0.0572 | -0.0766 | -0.856 | -0.104 | -0.887 | 0.119
7 | Cc1ccc2nnc(CNC(=O)CCl)n2c1 | 0.487 | -0.0917 | -0.119 | -0.36 | -0.342 | 0.244 | 0.241
8 | NC(=O)C1CCCN(C(=O)CCl)C1 (stereo not drawn) | -0.185 | -0.0378 | 0.103 | 0.0487 | -0.0803 | -0.698 | 0.00724
9 | O=C(CCl)NCc1cccc(N2CCCC2=O)c1 | -0.0239 | 0.0359 | 0.0544 | -0.351 | 0.0802 | -0.491 | 0.144
10 | O=C(CCl)NCCc1ccc(F)cc1 | -0.114 | 0.00457 | 0.0738 | -0.0633 | 0.297 | -0.491 | 0.0794
11 | O=C(CCl)Nc1cc(Cl)ccc1-n1cncn1 | -1.06 (active) | -0.871 | -0.95 | -1.44 (active) | -0.954 | -1.05 (active) | -1.12 (active)
12 | Cc1cc(C2CCCN2C(=O)CCl)nn1C.Cl (stereo not drawn) | -0.0169 | -0.386 | -0.106 | -0.432 | -0.247 | 0.115 | -0.199
13 | O=C(CCl)Nc1cc(Cl)ccc1C(=O)O | 0.337 | 0.177 | -0.138 | -0.2 | -0.258 | -0.128 | 0.233
14 | Cl.Cn1nccc1C(NC(=O)CCl)c1ccccc1 (stereo not drawn) | 0.249 | -0.121 | -0.172 | -0.655 | -0.154 | -0.583 | 0.125
15 | O=C(CCl)N1CCCC2CCCCC21 (stereo not drawn) | -0.0343 | 0.035 | -0.0557 | -0.126 | -0.193 | -0.134 | 0.0864
16 | O=C(CCl)N1CCN2C(=O)CCC2C1 (stereo not drawn) | 0.162 | 0.195 | -0.286 | -0.3 | -0.168 | -0.382 | 0.182
17 | COCC[C@@H](NC(=O)CCl)c1ccccc1 | -0.0256 | 0.0932 | -0.0591 | -0.208 | -0.159 | -0.681 | 0.231
18 | CC(NC(=O)CCl)c1ccc2[nH]ncc2c1 (stereo not drawn) | -0.939 | -0.173 | -0.26 | -1.1 (active) | -0.0706 | -0.756 | -0.629
19 | Cc1cccc(NC(=O)CCl)c1C | -0.281 | -0.431 | -0.156 | -0.703 | -0.325 | -0.414 | -0.291
